{"source": "paper PMC4336329", "about": "(PLoS ONE, 2015)", "note": "Out of some 310,000 compounds screened, about 14,000 (4.5%) showed an effect of 50% or more. Effects have a minus sign here. This is one part of a sample in which strong results are shown more often than they occur.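 Further: peak tail current of the secondary pulse compared with the same well before compound.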"}
{"biological_target": "human ether-à-go-go-related gene (hERG) potassium channel (human, UniProt Q12809)", "sequence (Q12809 whole entry, looked up)": "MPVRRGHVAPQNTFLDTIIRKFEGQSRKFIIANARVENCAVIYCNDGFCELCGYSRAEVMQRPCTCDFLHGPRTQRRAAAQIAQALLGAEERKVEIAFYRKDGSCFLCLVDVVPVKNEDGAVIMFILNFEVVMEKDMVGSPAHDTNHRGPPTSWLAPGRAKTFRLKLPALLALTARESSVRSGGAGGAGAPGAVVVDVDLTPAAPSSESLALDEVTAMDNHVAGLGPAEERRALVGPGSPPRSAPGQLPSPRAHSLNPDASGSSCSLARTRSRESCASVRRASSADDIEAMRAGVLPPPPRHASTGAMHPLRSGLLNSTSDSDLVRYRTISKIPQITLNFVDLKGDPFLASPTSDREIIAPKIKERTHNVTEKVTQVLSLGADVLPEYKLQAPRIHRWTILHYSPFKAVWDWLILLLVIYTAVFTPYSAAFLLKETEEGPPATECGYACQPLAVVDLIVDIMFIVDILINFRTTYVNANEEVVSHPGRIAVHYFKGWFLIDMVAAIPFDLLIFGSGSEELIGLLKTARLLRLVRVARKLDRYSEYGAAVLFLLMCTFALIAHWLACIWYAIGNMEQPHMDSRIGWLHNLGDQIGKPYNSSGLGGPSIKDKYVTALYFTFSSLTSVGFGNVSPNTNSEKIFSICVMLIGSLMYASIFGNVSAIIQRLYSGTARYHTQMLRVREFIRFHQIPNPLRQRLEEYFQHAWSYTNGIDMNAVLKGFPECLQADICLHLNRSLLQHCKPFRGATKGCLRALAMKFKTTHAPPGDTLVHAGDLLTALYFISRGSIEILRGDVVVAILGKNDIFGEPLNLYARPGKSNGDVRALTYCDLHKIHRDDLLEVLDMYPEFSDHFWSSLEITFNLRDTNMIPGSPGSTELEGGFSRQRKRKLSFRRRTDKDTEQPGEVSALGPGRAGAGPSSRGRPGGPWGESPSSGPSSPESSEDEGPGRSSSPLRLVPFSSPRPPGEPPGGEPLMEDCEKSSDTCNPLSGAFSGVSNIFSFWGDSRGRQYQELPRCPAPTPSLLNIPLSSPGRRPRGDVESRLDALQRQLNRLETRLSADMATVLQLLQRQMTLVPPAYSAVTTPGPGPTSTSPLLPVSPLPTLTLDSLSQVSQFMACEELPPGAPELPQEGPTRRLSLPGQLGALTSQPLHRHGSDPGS", "test": "primary screen, population patch clamp on CHO cells stably expressing hERG; higher = less effect of the substance", "units": {"hERG current change (%, negative = inhibition) at 10uM": "%"}}
{"smiles": "O=C(CN(Cc1ccc(Br)cc1)S(=O)(=O)c1ccccc1)NCc1cccnc1", "hERG current change (%, negative = inhibition) at 10uM": -17.2}
{"smiles": "Cc1ccccc1NC(=O)COC(=O)c1cccc(S(=O)(=O)N2CCCCC2)c1", "hERG current change (%, negative = inhibition) at 10uM": -6.55}
{"smiles": "CC1C/C(=C\\c2cccnc2)C(=O)/C(=C/c2cccnc2)C1", "note": "(stereo not drawn)", "hERG current change (%, negative = inhibition) at 10uM": -63.1}
{"smiles": "O=C(CSc1nc2ccc([N+](=O)[O-])cc2s1)NCC1CCCO1", "note": "(stereo not drawn)", "hERG current change (%, negative = inhibition) at 10uM": -54.4}
{"smiles": "COc1cccc(CN(C)C(=O)c2ccc(NS(=O)(=O)c3ccc(F)cc3)cc2)c1OC", "hERG current change (%, negative = inhibition) at 10uM": -9.34}
{"smiles": "C=CCc1ccc(OCCCNCc2ccccc2)c(OC)c1.O=C(O)C(=O)O", "hERG current change (%, negative = inhibition) at 10uM": -57.4}
{"smiles": "Cc1ccccc1OC(=O)Cn1c(C(F)(F)F)nc2ccccc21", "hERG current change (%, negative = inhibition) at 10uM": 3.95}
{"smiles": "O=C(CN1CCCCC1)NNc1nc(-c2ccccc2)c2cc(Cl)ccc2n1", "hERG current change (%, negative = inhibition) at 10uM": -58}
{"smiles": "Cc1csc(Sc2nc3c(c(=O)[nH]c(=O)n3C)n2CCCc2ccccc2)n1", "hERG current change (%, negative = inhibition) at 10uM": 12.2}
{"smiles": "CC(=O)c1ccc(NC(=O)C2CCCN(C(=O)c3ccc(Cl)cc3)C2)cc1", "note": "(stereo not drawn)", "hERG current change (%, negative = inhibition) at 10uM": -29.7}
{"smiles": "COc1ccc(C(=O)COC(=O)CCCC(=O)NC2CCCCC2)cc1", "hERG current change (%, negative = inhibition) at 10uM": 2.77}
{"smiles": "OCCNc1nc(Nc2ccc(Cl)cc2)nc(N2CCCC2)n1", "hERG current change (%, negative = inhibition) at 10uM": -15.1}
{"smiles": "O=C(CSc1nc2c(c(=O)n1-c1ccccc1)SCC2)N1CCOCC1", "hERG current change (%, negative = inhibition) at 10uM": 5.25}
{"smiles": "CCOC(=O)C1CCN(c2cc3c(cc2NC(=O)c2ccccc2Cl)n(C)c(=O)n3C)CC1", "hERG current change (%, negative = inhibition) at 10uM": -48.8}
{"smiles": "OC(CN1CCN(c2ccc(F)cc2)CC1)c1ccc(Cl)cc1", "note": "(stereo not drawn)", "hERG current change (%, negative = inhibition) at 10uM": -37.9}
{"smiles": "OCCC1CN(Cc2ccc3nsnc3c2)CCN1C1CCCC1", "note": "(stereo not drawn)", "hERG current change (%, negative = inhibition) at 10uM": -25}
{"smiles": "NNC(=O)c1sccc1OCc1ccc(Cl)cc1Cl", "hERG current change (%, negative = inhibition) at 10uM": -18.5}
{"smiles": "Cc1ccccc1N1CCN(C2CCCN(C(=O)c3ccccn3)C2)CC1", "note": "(stereo not drawn)", "hERG current change (%, negative = inhibition) at 10uM": -9.78}
{"smiles": "Cc1ccccc1OCC(=O)NCC(C)(C)N1CCOCC1", "hERG current change (%, negative = inhibition) at 10uM": 7.19}
{"smiles": "CCOc1ccc2nc(C)cc(Nc3ccc4c(c3)OCCO4)c2c1.Cl", "hERG current change (%, negative = inhibition) at 10uM": -72.4}
{"smiles": "Cc1ccc(CCSCC(=O)O)cn1", "hERG current change (%, negative = inhibition) at 10uM": 18.9}
{"smiles": "O=C(/C=C/c1ccc(Cl)c([N+](=O)[O-])c1)c1cccnc1", "hERG current change (%, negative = inhibition) at 10uM": -6.3}
{"smiles": "O=C(/C=C/c1ccccc1)N/C(=C/c1ccccc1)C(=O)NCCCO", "hERG current change (%, negative = inhibition) at 10uM": -7.96}
{"smiles": "C[C@H](NC(=O)N1C[C@H]2C[C@@H](C1)c1cccc(=O)n1C2)C(=O)Nc1cccc(F)c1", "hERG current change (%, negative = inhibition) at 10uM": 2.4}
{"smiles": "CCc1cc(C(=O)c2ccc(OC)cc2)c(NC(=O)CN2CCCC2)s1", "hERG current change (%, negative = inhibition) at 10uM": -12.4}
{"smiles": "c1ccc(NCc2cccnc2)cc1", "hERG current change (%, negative = inhibition) at 10uM": 12.1}
{"smiles": "COc1ccc(-n2c(SCCNCCO)nc3sc4c(c3c2=O)CCCC4)cc1", "hERG current change (%, negative = inhibition) at 10uM": -55.7}
{"smiles": "O=C(COC(=O)c1ccc2ncsc2c1)NCc1cccc(Cl)c1", "hERG current change (%, negative = inhibition) at 10uM": -11.2}
{"smiles": "Cc1cc(C)cc(N(C(=O)Cc2cccs2)C(C(=O)NC2CCCC2)c2ccc(C)o2)c1", "note": "(stereo not drawn)", "hERG current change (%, negative = inhibition) at 10uM": 2.77}
{"smiles": "COc1cccc(CN2CCC(C(=O)N3CCN(Cc4ccc5c(c4)OCO5)CC3)CC2)c1", "hERG current change (%, negative = inhibition) at 10uM": -19.8}
{"smiles": "CCn1ncc(/C=C/C(=O)c2ccccc2)c1C", "hERG current change (%, negative = inhibition) at 10uM": 5.83}
{"smiles": "Cc1cc(NC(=O)CSc2nc3ccsc3c(=O)n2NC(=O)c2ccccc2)no1", "hERG current change (%, negative = inhibition) at 10uM": -1.69}
{"smiles": "CCOC(=O)c1[nH]c2ccc(OCC)cc2c1NC(=O)CN1CCC2(CC1)OCCO2", "hERG current change (%, negative = inhibition) at 10uM": -25.7}
{"smiles": "COc1cccc(NC(=O)NC2CCN(Cc3nnnn3Cc3ccc(F)cc3)CC2)c1", "hERG current change (%, negative = inhibition) at 10uM": -53.2}
{"smiles": "CN(CC(=O)Nc1cccc([N+](=O)[O-])c1)S(=O)(=O)c1ccccc1", "hERG current change (%, negative = inhibition) at 10uM": -51.9}
{"smiles": "C=CCn1c(=O)c2c(nc3n2CCN3c2cccc(Cl)c2C)n(C)c1=O", "hERG current change (%, negative = inhibition) at 10uM": -15}
{"smiles": "Cn1c(=O)[nH]c(=O)c2c1nc(SCCC(=O)O)n2Cc1cccc(Br)c1", "hERG current change (%, negative = inhibition) at 10uM": 1.52}
{"smiles": "Cc1ccc(C(=O)NCC(=O)OCCCn2c(=O)[nH]c3ccccc32)cc1", "hERG current change (%, negative = inhibition) at 10uM": -14.8}
{"smiles": "CCOc1ccc(OCCCCN2CCCC2)cc1.O=C(O)C(=O)O", "hERG current change (%, negative = inhibition) at 10uM": -12.2}
{"smiles": "C=CCn1c(SCC(=O)NC2CC2)nnc1-c1cccc(OC)c1", "hERG current change (%, negative = inhibition) at 10uM": 2.24}
{"smiles": "CCC(=O)NCCc1nc2cc(NC(=O)Nc3ccccc3)ccc2n1C", "hERG current change (%, negative = inhibition) at 10uM": 18.8}
{"smiles": "Cc1csc(NC(=O)c2ccc(Cl)cc2[N+](=O)[O-])n1", "hERG current change (%, negative = inhibition) at 10uM": -64.8}
{"smiles": "CCN1CCN(C(=O)c2cc3cc(F)ccc3[nH]2)CC1", "hERG current change (%, negative = inhibition) at 10uM": -65}
{"smiles": "CN(CC(=O)Nc1cccc(F)c1)C(=O)CCCNC(=O)c1ccc(Cl)cc1", "hERG current change (%, negative = inhibition) at 10uM": -36.7}
{"smiles": "Br.N=c1n(CCN2CCOCC2)c2ccccc2n1Cc1ccccc1Br", "hERG current change (%, negative = inhibition) at 10uM": -72.9}
{"smiles": "O=C(N/N=C/c1ccc(Br)s1)c1cccc([N+](=O)[O-])c1", "hERG current change (%, negative = inhibition) at 10uM": 12.2}
{"smiles": "COc1ccc(CNC(=O)CN2CCN(c3ccccc3O)CC2)cc1OC", "hERG current change (%, negative = inhibition) at 10uM": 12.6}
{"smiles": "Nc1nc(CSCCO)nc(Nc2ccccc2)n1", "hERG current change (%, negative = inhibition) at 10uM": 9.39}
